Sampled rows, rich in hits. Any-hit rate of the full collection: about 3%.
ABHD5-PLIN5 inh: ABHD5-PLIN5 interaction inhibitors, primary screen, cell lysate, split luciferase complementation, luminescence; Perilipin-5 (Homo sapiens) + 1-acylglycerol-3-phosphate O-acyltransferase ABHD5 (Homo …; Split G. princeps luciferase complementation, 4 h; inhibition, % at 4 µM; actives 0.78% (n = 360,000); AID 602281, 2012;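 active = inhibition above the mean inhibition across every tested compound plus 3 SD, cut at about 22% in these data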
KKLEB cytotox: cytotoxicity in KKLEB CF airway cells, primary screen, cytotoxicity control for CF NF-kB inhibitor project, cell-based, uHTS, fluorescence assay plates; actives 0.36% (n = 360,000); KKLEB CF airway cells viability, ATPlite luminescence, overnight; hits give low values; cells stimulated with P. aeruginosa culture filtrate; activity change (cytotoxicity), % at 5 µM;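 active = corrected activity change at or below -50% at 5 µM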
Peg3 prom inh: Peg3 promoter-driven luciferase inhibitors, primary screen, cell-based, HeLa, luciferase luminescence; HeLa PEG-Prom luciferase reporter, overnight; inhibition, % at 20 µM; actives 1.7% (n = 360,000);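 active = inhibition of at least 50% at 20 µM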
CF NFkB block: inhibitors of PAF-induced NF-kB signaling, primary screen, cell-based, GFP fluorescence, uHTS; KKLEB NF-kB-GFP reporter, GFP fluorescence overnight; inhibition, % at 5 µM; actives 0.86% (n = 360,000); AID 588850, 2011;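 active = at least 50% inhibition at 5 µM, scaled per plate between neutral and stimulator controls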;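 note: PAF is a Pseudomonas aeruginosa culture filtrate used as stimulus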
TRPM1 prom inh: inhibitors of MITF-dependent TRPM1 promoter reporter, primary screen, cell-based, SK-MEL-5, single point, luciferase. inhibition, % at 12.5 µM. SK-MEL-5 TRPM1 promoter luciferase, 24 h. actives 0.83% (n = 330,000);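 active = mean inhibition across replicates of 60% or more, whatever share of single replicates reaches that level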
HIF-2a block: HIF-2a reporter inhibitors, primary screen, luminescence, 786-0 RCC cells; 786-0 RCC cells HIF-2a reporter, luciferase luminescence, overnight; actives 0.72% (n = 360,000); inhibition, % at 18.8 µM;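 active = inhibition of the luminescence signal of 40% or more relative to plate controls, in a single-dose primary screen at 18.75 µM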
Mdm2-MdmX confirm: retested Mdm2-MdmX interaction blockers, confirmation, cell-based, luminescence, single concentration, set 2 | shares compounds with HIF-2a block | SaOS-2 split-luciferase Mdm2/MdmX complementation | inhibition, % at 8 µM | actives 99% (n = 740);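 active = mean inhibition of the luminescence signal across two replicates at or above 26 percent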
HIF-2a conf: HIF-2a reporter inhibitor retest, confirmation, luminescence, 786-0 RCC cells; shares compounds with HIF-2a block; HIF-2a luciferase reporter luminescence, overnight; inhibition, % at 18.8 µM; actives 56% (n = 1,800); AID 651580, 2012;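 active = mean inhibition across four replicates of at least 40 percent at the single tested concentration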
HIF-1a cs: HIF-1a luciferase reporter signal reduction – MiaPaCa-2 cells, single concentration, counter-screen for HIF-2a inhibitor project, confirmation; shares compounds with HIF-2a block; actives 72% (n = 1,800); MiaPaCa-2 HIF-1a luciferase reporter, desferoxamine, overnight; inhibition, % at 18.8 µM; AID 651589, 2012;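 active = mean inhibition of the reporter signal across four replicates at the single tested dose of 50% or more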
Of the large screens only hits and unclear results are named; the others gave an inactive call (follow-up assays come after a bar, where shown).

O=C(CCCN1C(=O)/C(=C/c2cccs2)SC1=S)NNC(=O)c1ccncc1	none
Cc1cc(O)cc2c(=O)c3ccccc3sc12	none
Cc1ccc(C(=O)N/N=C/c2c(O)ccc3ccccc23)cn1	none
O=C(CCCN1C(=O)/C(=C/c2cccs2)SC1=S)Nc1ccccc1O	none
COc1cc(OC)nc(Nc2nc(C(N)Cc3ccc(C(F)(F)F)cc3)cs2)n1 (stereo not given)	Peg3 prom inh 115.0, HIF-2a block 70.4 (no result: TRPM1 prom inh) | HIF-2a conf inactive | HIF-1a cs 104.7
CC1=C(C(=O)Nc2ccc([N+](=O)[O-])cc2)C(c2cccc(C(F)(F)F)c2)NC(=S)N1c1ccccc1 (stereo not given)	Peg3 prom inh 88, HIF-2a block 56 | HIF-2a conf inactive | HIF-1a cs 60
CS(=O)(=O)c1nc(-c2ccc(Br)cc2)cc(-c2ccccc2)c1C#N	KKLEB cytotox -66.2, Peg3 prom inh 112.6, CF NFkB block 80.5, HIF-2a block 97.2 | Mdm2-MdmX confirm 103.2 | HIF-2a conf inactive | HIF-1a cs 100.4
CCOC(=O)c1sc(NC(=O)c2cc3c(s2)CCC(C)C3)nc1C (stereo not given)	TRPM1 prom inh 71.5, HIF-2a block 48.2 | HIF-2a conf 45.1 | HIF-1a cs inactive
CC(C)(C)c1ccc(-c2noc(CCC(=O)NCC3CCCO3)n2)cc1 (stereo not given)	TRPM1 prom inh 83.8, HIF-2a block 79.9 | HIF-2a conf 94.6 | HIF-1a cs inactive
CCOC(=O)[C@]12CCC=C1N(Cc1cccc3ccccc13)C(=O)[C@H](CC(=O)N1CCN(C(=O)c3ccco3)CC1)C2	none (no result: KKLEB cytotox, Peg3 prom inh, CF NFkB block, TRPM1 prom inh)
O=S(=O)(CC(CN1CCCCC1)N1CCCCC1)c1ccc2ccccc2c1 (stereo not given)	KKLEB cytotox -59.0, Peg3 prom inh 108.6, CF NFkB block 96.6, TRPM1 prom inh 74.9, HIF-2a block 61.8 | HIF-2a conf inactive | HIF-1a cs 104.1
CC(=O)OC(C)(C)/C=C/C(=O)[C@](C)(O)C1[C@H](O)C[C@@]2(C)C3CC=C4C(C=C(O[C@@H]5O[C@H](CO)[C@@H](O)[C@H](O)[C@H]5O)C(=O)C4(C)C)[C@]3(C)C(=O)C[C@]12C (stereo not given in full)	KKLEB cytotox -68, Peg3 prom inh 57, CF NFkB block 74, HIF-2a block 46 | HIF-2a conf inactive | HIF-1a cs inactive
CCOC(=O)C1CCCN(C(=O)COc2ccc(C(C)(C)C)cc2)CC1 (stereo not given)	HIF-2a block 47 (no result: TRPM1 prom inh) | HIF-2a conf 58 | HIF-1a cs inactive
CC(=O)Cn1ncc(Br)c(Br)c1=O	KKLEB cytotox -83, Peg3 prom inh 98, CF NFkB block 96, TRPM1 prom inh 99, HIF-2a block 97 | HIF-2a conf 95 | HIF-1a cs 105
O=C(Cn1ncc(Cl)c(Cl)c1=O)NCC1CCCCC1	KKLEB cytotox -72.6, Peg3 prom inh 107.6, CF NFkB block 94.8, TRPM1 prom inh 91.9, HIF-2a block 96.8 | HIF-2a conf 90.9 | HIF-1a cs 104.9
CC1(C)CC(=O)C(C=Nc2ccc(O)c(N=CC3=C(O)CC(C)(C)CC3=O)c2)=C(O)C1	none
CCC(C)N(CC(=O)Nc1cccc(C)c1C)C(=O)CCl (stereo not given)	HIF-2a block 51.0 | Mdm2-MdmX confirm 102.7 | HIF-2a conf 45.9 | HIF-1a cs 53.5
Cc1ccccc1N=C(c1ccccc1)C1C(=O)c2ccccc2C1=O	none (no result: TRPM1 prom inh)
O=c1cc(-c2c(F)c(F)c(F)c(F)c2F)oc2ccccc12	Peg3 prom inh 84.0, HIF-2a block 61.5 | HIF-2a conf inactive | HIF-1a cs 80.0
COC1=CC(=O)OC(c2cccc(Cl)c2)C1 (stereo not given)	none (no result: KKLEB cytotox, Peg3 prom inh, CF NFkB block, TRPM1 prom inh)
COc1ccc(-c2cc(-c3ccccc3)c(C#N)c(S(C)(=O)=O)n2)cc1	Peg3 prom inh 104.4, HIF-2a block 88.4 | HIF-2a conf inactive | HIF-1a cs 85.1
OC(c1ccc(Cl)c(F)c1)c1ncc(-c2ccc(F)cc2)[nH]1 (stereo not given)	none (no result: TRPM1 prom inh)
O=C(NCc1ccccc1)C(=O)Nc1cccc(C(=O)O)c1	TRPM1 prom inh 63, HIF-2a block 58 | HIF-2a conf 71 | HIF-1a cs inactive
COc1ccccc1CNc1nc(NCc2ccc(NC(C)=O)cc2)c2sccc2n1	Peg3 prom inh 72, HIF-2a block 57 (no result: TRPM1 prom inh) | HIF-2a conf inactive | HIF-1a cs 70
CS(=O)(=O)N(Cc1nc(-c2ccc(F)cc2)no1)c1ccccc1Cl	none
COc1ccc(-c2ncncc2-c2ccc(Cl)cc2)c(O)c1	none
CSc1ccc(/C=N/Nc2cccc(C(=O)O)c2)cc1	Peg3 prom inh 68.0, TRPM1 prom inh 79.2, HIF-2a block 71.5 | HIF-2a conf 85.3 | HIF-1a cs inactive
O=C(CCN1C(=O)/C(=C/c2ccccc2)SC1=S)N[C@@H](CO)Cc1ccccc1	Peg3 prom inh 80.3, HIF-2a block 49.9 | Mdm2-MdmX confirm 98.2
O=C(COC(=O)CNS(=O)(=O)c1c(F)cccc1F)NC(=O)NC1CCCCC1	none
Brc1ccccc1/C=N/N1CCCCC1	HIF-2a block 45 | HIF-2a conf inactive | HIF-1a cs inactive
Cc1cc(Br)cn2c(Cc3ccsc3)c(C(C)(C)C)nc12	none (no result: TRPM1 prom inh)
Cn1nnnc1N=N/C(=N/Nc1ccccc1)c1ccccc1	Peg3 prom inh 52 | Mdm2-MdmX confirm 91
COc1ccc(-n2cc(-c3ccccc3)[n+]3c2CCCCC3)cc1	none
O=C(Cc1ccc(S(=O)(=O)N2CCOCC2)s1)N1CCN(S(=O)(=O)c2cccc(Cl)c2)CC1	none

Screening results deposited in PubChem by several laboratories.
